Results filed as inconclusive are left out. Active and inactive are the calls of the source. Calls follow the shape of the dose curve; as a rule, active = well fitted curve in the direction sought with a large enough effect; inconclusive = small, poorly fitted or top-dose-only effect, or another doubt; inactive = no such curve, though single readings can be large; an effect the other way counts as inactive or inconclusive.
How the values were obtained:
[1] = Quantitative High-Throughput drug screen in 47 multiple myeloma cell lines against the NCATS MIPE library collection: KMM1_JCRB cell viability assay (AID 1918960); also: nearly all actives have a fitted effect of over 30% in size
Summary of the method: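 ATP readout (CellTiter-Glo), 48 h drug incubation, 37 °C/5% CO2, 500 cells per well; normalisation to DMSO (100%) and media-only (0%) controls.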

[2] = Quantitative High-Throughput drug screen in 47 multiple myeloma cell lines against the NCATS MIPE library collection: JIM3_ECACC cell viability assay (AID 1918963; also: nearly all actives have a fitted effect of over 35% in size)
Summary of the method: (§1)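 Myeloma cell lines, 500 cells per well, exposed to MIPE 4.0 library compounds for 48 h at 37C, 5% CO2. Viability from ATP by CellTiter-Glo luminescence; normalised to DMSO (100%) and media-only (0%) wells.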

[3] = Quantitative High-Throughput drug screen in 47 multiple myeloma cell lines against the NCATS MIPE library collection: INA6_PLB cell viability assay (AID 1918965; also: nearly all actives have a fitted effect of over 55% in size)
Summary of the method: as §1

[4] = Quantitative High-Throughput drug screen in 47 multiple myeloma cell lines against the NCATS MIPE library collection: H1112_PLB cell viability assay (AID 1918967; also: nearly all actives have a fitted effect of over 30% in size)
Summary of the method: (§2)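 Inhibition of cell viability is measured here. Each line was plated at 500 cells per well, treated with MIPE 4.0 drugs, kept 48 hours at 37C, then assayed for ATP content by CellTiter-Glo luminescence.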

[5] = Quantitative High-Throughput drug screen in 47 multiple myeloma cell lines against the NCATS MIPE library collection: Karpas25_ECACC cell viability assay (AID 1918968; also: nearly all actives have a fitted effect of over 35% in size)
Summary of the method: as §2

[6] = Quantitative High-Throughput drug screen in 47 multiple myeloma cell lines against the NCATS MIPE library collection: KMS12BM_JCRB cell viability assay (AID 1918971); also: nearly all actives have a fitted effect of over 35% in size
Summary of the method: as §1

[7] = Quantitative High-Throughput drug screen in 47 multiple myeloma cell lines against the NCATS MIPE library collection: NCIH929_DSMZ cell viability assay (AID 1918978); also: nearly all actives have a fitted effect of over 35% in size
Summary of the method: (§3)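 500 cells/well per myeloma line exposed to pinned MIPE 4.0 compounds for 48 h at 37 °C, 5% CO2. Viability read as ATP by CellTiter-Glo luminescence, normalised to DMSO-only (100%) and media-only (0%) wells.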

[8] = Quantitative High-Throughput drug screen in 47 multiple myeloma cell lines against the NCATS MIPE library collection: OCIMY1_PLB cell viability assay (AID 1918979); also: nearly all actives have a fitted effect of over 35% in size
Summary of the method: as §3

[9] = Quantitative High-Throughput drug screen in 47 multiple myeloma cell lines against the NCATS MIPE library collection: MM1S_ATCC cell viability assay (AID 1918980); also: nearly all actives have a fitted effect of over 45% in size
Summary of the method: as §3

[10] = Quantitative High-Throughput drug screen in 47 multiple myeloma cell lines against the NCATS MIPE library collection: JJN3_DSMZ cell viability assay (AID 1918966; also: nearly all actives have a fitted effect of over 50% in size)
Summary of the method: as §2

[11] = Quantitative High-Throughput drug screen in 47 multiple myeloma cell lines against the NCATS MIPE library collection: KMS20_JCRB cell viability assay (AID 1918973); also: nearly all actives have a fitted effect of over 45% in size
Summary of the method: as §2

[12] = Quantitative High-Throughput drug screen in 47 multiple myeloma cell lines against the NCATS MIPE library collection: MMM1_PLB cell viability assay (AID 1918976); also: nearly all actives have a fitted effect of over 35% in size
Summary of the method: as §3

[13] = Quantitative High-Throughput drug screen in 47 multiple myeloma cell lines against the NCATS MIPE library collection: MOLP8_DSMZ cell viability assay (AID 1918977); also: nearly all actives have a fitted effect of over 45% in size
Summary of the method: as §3

[14] = Quantitative High-Throughput drug screen in 47 multiple myeloma cell lines against the NCATS MIPE library collection: JIM1_ECACC cell viability assay (AID 1918964)
Summary of the method: as §2

[15] = Quantitative High-Throughput drug screen in 47 multiple myeloma cell lines against the NCATS MIPE library collection: KMS12PE_JCRB cell viability assay (AID 1918972); also: nearly all actives have a fitted effect of over 30% in size
Summary of the method: as §1

[16] = Quantitative High-Throughput drug screen in 47 multiple myeloma cell lines against the NCATS MIPE library collection: KMS26_JCRB cell viability assay (AID 1918975); also: nearly all actives have a fitted effect of over 45% in size
Summary of the method: as §1

[17] = Quantitative High-Throughput drug screen in 47 multiple myeloma cell lines against the NCATS MIPE library collection: KMS21BM_JCRB cell viability assay (AID 1918974); conditions: ATP luminescence, 48 h; viability: at 45.8 µM (top of the series)
Summary of the method: as §2

[18] = Quantitative High-Throughput drug screen in 47 multiple myeloma cell lines against the NCATS MIPE library collection: KMS27_JCRB cell viability assay (AID 1918970); conditions: KMS27 myeloma cells, CellTiter-Glo ATP viability, 48 h; viability (% of DMSO): at 45.8 µM (top of the series); also: nearly all actives have a fitted effect of over 30% in size
Summary of the method: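 KMS27_JCRB myeloma cells, 500 per well, exposed 48 h at 37 C, 5% CO2 to MIPE 4.0 compounds. Viability from ATP by CellTiter-Glo luminescence, normalized to DMSO (100%) and medium-only (0%) wells.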
Potency is read from the fitted curve at half-maximal effect.

With Cc1ccccc1C(C(=O)NC1CCCCC1)N(C(=O)CNc1ccc(C#N)cc1)c1cccc(F)c1 (stereo not drawn) the Potency [1] was “inactive”, the Potency [2] was “inactive” and the Potency [3] was “inactive”. For the same compound, the Potency [4] was “inactive”, the Potency [5] was “inactive” and the Potency [6] was 2.96 µM (active). The Potency [7] was “inactive”, the Potency [8] was “inactive” and the Potency [9] was “inactive”.

In the case of C[C@H]1COC2=C1C(=O)C(=O)c1c2ccc2c1CCCC2(C)C, the Potency [1] is reported as “inactive”, the Potency [2] is reported as 23.5 µM (active) and the Potency [3] is reported as 14.8 µM (active). For the same compound, the Potency [10] was 18.7 µM (active), the Potency [5] was 4.69 µM (active) and the Potency [6] was 18.7 µM (active). The Potency [11] was 10.5 µM (active), the Potency [12] was 13.2 µM (active) and the Potency [13] was 20.9 µM (active). For the same compound, the Potency [9] was 26.4 µM (active).

In the case of CC(C)CN(C[C@@H](O)[C@H](Cc1ccccc1)NC(=O)O[C@H]1CO[C@H]2OCC[C@H]21)S(=O)(=O)c1ccc(N)cc1, the Potency [1] is reported as “inactive”, the Potency [2] is reported as 13.2 µM (active) and the Potency [14] is reported as “inactive”. For the same compound, the Potency [10] was 23.5 µM (active), the Potency [4] was 2.09 µM (active) and the Potency [5] was 3.72 µM (active). For the same compound, the Potency [6] was 20.9 µM (active), the Potency [15] was “inactive” and the Potency [16] was 3.32 µM (active). The Potency [12] was 20.9 µM (active), the Potency [13] was “inactive” and the Potency [9] was 2.35 µM (active).

With CCNC(=O)Nc1ccc(Oc2ncnc(N)c2C=NOC)cc1Cl the Potency [1] was 4.69 µM (active), the Potency [2] was 9.35 µM (active) and the Potency [14] was 2.64 µM (active). The Potency [4] was “inactive”, the Potency [6] was 14.8 µM (active) and the Potency [15] was 2.96 µM (active). The Potency [17] was 2.35 µM (active), the Potency [7] was “inactive” and the Potency [8] was 23.5 µM (active).

With COc1ccc(CCN(C)CCCOc2ccc(S(=O)(=O)c3[nH]c4ccccc4c3C(C)C)cc2)cc1OC the Potency [1] was “inactive”, the Potency [2] was 18.7 µM (active) and the Potency [3] was 16.6 µM (active). For the same compound, the Potency [4] was 18.7 µM (active), the Potency [18] was “inactive” and the Potency [6] was 23.5 µM (active). For the same compound, the Potency [15] was “inactive”, the Potency [12] was 9.35 µM (active) and the Potency [9] was 20.9 µM (active).

With CN(C)CCCNC(=O)c1ccc(-c2cc(O)c3ncccc3c2)cc1 the Potency [1] was 20.9 µM (active), the Potency [2] was 23.5 µM (active) and the Potency [3] was 20.9 µM (active). The Potency [10] was 20.9 µM (active), the Potency [5] was 18.7 µM (active) and the Potency [6] was 9.35 µM (active). For the same compound, the Potency [15] was 20.9 µM (active), the Potency [12] was 11.8 µM (active) and the Potency [7] was 23.5 µM (active). The Potency [9] was 20.9 µM (active).

With CC(C)(O)CC(=O)NCCn1ccc2ncnc(Nc3ccc(Oc4cccc(C(F)(F)F)c4)c(Cl)c3)c21 the Potency [1] was 5.26 µM (active), the Potency [2] was 23.5 µM (active) and the Potency [3] was 29.6 µM (active). For the same compound, the Potency [5] was 23.5 µM (active), the Potency [6] was 23.5 µM (active) and the Potency [15] was 5.9 µM (active). For the same compound, the Potency [16] was 26.4 µM (active), the Potency [12] was 20.9 µM (active) and the Potency [7] was 26.4 µM (active). The Potency [9] was 0.332 µM (active).

In the case of CC[C@H](CC#N)OC(=O)N[C@@H](C)c1cccc(NC(=O)Nc2ccc(-c3cnco3)c(OC)c2)c1, the Potency [1] is reported as 0.418 µM (active), the Potency [2] is reported as 1.32 µM (active) and the Potency [14] is reported as 13.2 µM (active). The Potency [3] was 1.05 µM (active), the Potency [4] was 1.66 µM (active) and the Potency [18] was 14.8 µM (active). The Potency [6] was 1.48 µM (active), the Potency [15] was 14.8 µM (active) and the Potency [12] was 20.9 µM (active). The Potency [9] was 1.18 µM (active).

For CCCCCOC(=O)Nc1nc(=O)n([C@@H]2O[C@H](C)[C@@H](O)C2O)cc1F (stereo partly drawn), the Potency [1] was “inactive”, the Potency [2] was “inactive” and the Potency [14] was “inactive”. The Potency [10] was “inactive”, the Potency [4] was “inactive” and the Potency [5] was 18.7 µM (active). The Potency [6] was “inactive”, the Potency [15] was “inactive” and the Potency [11] was “inactive”. For the same compound, the Potency [16] was “inactive”, the Potency [12] was “inactive” and the Potency [13] was “inactive”. For the same compound, the Potency [8] was “inactive”.

For CN(C)CCN(Cc1ccc(Cl)cc1)c1ccccn1, the Potency [1] was “inactive”, the Potency [2] was “inactive” and the Potency [3] was 20.9 µM (active). For the same compound, the Potency [10] was “inactive”, the Potency [18] was “inactive” and the Potency [6] was “inactive”. For the same compound, the Potency [15] was “inactive”, the Potency [7] was 10.5 µM (active) and the Potency [8] was “inactive”. The Potency [9] was 16.6 µM (active).

In the case of CC(C)(C)c1[nH]cnc1C=c1[nH]c(=O)c(=Cc2ccccc2)[nH]c1=O, the Potency [1] is reported as “inactive”, the Potency [2] is reported as “inactive” and the Potency [14] is reported as “inactive”. For the same compound, the Potency [10] was 0.0481 µM (active), the Potency [16] was 0.0241 µM (active) and the Potency [12] was 15.2 µM (active). For the same compound, the Potency [7] was 0.0215 µM (active).

With O=c1cc(-c2ccc(O)c(O)c2)oc2cc(O)cc(O)c12 the Potency [1] was “inactive”, the Potency [2] was “inactive” and the Potency [3] was 26.4 µM (active). For the same compound, the Potency [6] was “inactive”, the Potency [15] was “inactive” and the Potency [17] was 2.09 µM (active). For the same compound, the Potency [16] was “inactive”.

In the case of CN1c2ccccc2C(=O)N2CCc3c([nH]c4ccccc34)C21 (stereo not drawn), the Potency [1] is reported as “inactive”, the Potency [2] is reported as 23.5 µM (active) and the Potency [14] is reported as “inactive”. The Potency [5] was 23.5 µM (active), the Potency [18] was “inactive” and the Potency [15] was “inactive”. For the same compound, the Potency [8] was “inactive” and the Potency [9] was 10.5 µM (active).

In the case of Clc1ccc(COC(Cn2ccnc2)c2ccc(Cl)cc2Cl)c(Cl)c1 (stereo not drawn), the Potency [1] is reported as 18.7 µM (active), the Potency [2] is reported as 20.9 µM (active) and the Potency [14] is reported as 26.4 µM (active). For the same compound, the Potency [3] was 20.9 µM (active), the Potency [4] was 18.7 µM (active) and the Potency [5] was 18.7 µM (active). The Potency [6] was 20.9 µM (active), the Potency [15] was 18.7 µM (active) and the Potency [17] was 37.2 µM (active). For the same compound, the Potency [12] was 16.6 µM (active), the Potency [13] was 18.7 µM (active) and the Potency [7] was 18.7 µM (active).

With C#CCN(C)CC1=Cc2ccccc2Oc2ccccc21 the Potency [1] was “inactive”, the Potency [2] was “inactive” and the Potency [14] was “inactive”. For the same compound, the Potency [4] was “inactive”, the Potency [6] was 16.6 µM (active) and the Potency [15] was “inactive”. For the same compound, the Potency [13] was “inactive”, the Potency [7] was “inactive” and the Potency [8] was “inactive”.

With CN1[C@H]2CC[C@H]1CC(OC(=O)c1c[nH]c3ccccc13)C2 (stereo partly drawn) the Potency [1] was “inactive”, the Potency [2] was “inactive” and the Potency [14] was “inactive”. For the same compound, the Potency [3] was “inactive”, the Potency [6] was “inactive” and the Potency [15] was “inactive”. The Potency [11] was 14.8 µM (active), the Potency [16] was “inactive” and the Potency [12] was 1.32 µM (active). The Potency [13] was 2.35 µM (active), the Potency [7] was 18.7 µM (active) and the Potency [8] was “inactive”. The Potency [9] was 20.9 µM (active).

Source: PubChem BioAssay (NCATS)
